{"source": "PubChem BioAssay", "key": {"[1]": {"test": "viability loss in pontine glioma line – cell-based, SU-DIPG-IV, MIPE4.0, CellTiter-Glo, qHTS, dose response (AID 1347063; cut-off not given, nearly all actives have AC50 up to about 30 µM;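 also: compound exposure lasted 48 hours before the viability readout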)", "settings": "CellTiter-Glo ATP luminescence"}, "[2]": {"test": "compounds altering HSF1 focus formation in cells – imaging, Selleck Cancer Library (AID 1347162; in the data active = plate-normalised HSF1 focus index below about 0.46)", "settings": "human cells, HSF1 nuclear foci imaging, at 10 µM; SSMD: measured here: HSF1 foci SSMD mean; cell count: measured here: cell number; plate-normalised HSF1 focus index: stronger effect = lower value"}, "[3]": {"test": "growth inhibition, single agent or in combination, cell-based, chromothripsis tumors, cisplatin or BGB combos (AID 1671449);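 also: cells exposed for 96 hours; 0% = vehicle DMSO and 100% = killing by high DMSO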", "settings": "LFS_MB_P medulloblastoma cells"}, "[4]": {"test": "growth inhibition, single agent and combos, cell-based, chromothripsis tumors, cisplatin or BGB combos (AID 1671450);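 also: cells exposed to compound for four days; 0% = vehicle DMSO and 100% = cell killing by high DMSO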", "settings": "HDN33 neuroblastoma cells, stronger effect = higher value"}, "[5]": {"test": "growth inhibition, single agents and combos, ICB984, cell-based, cisplatin or BGB combos, synergistic combos for chromothripsis tumors (AID 1671451; call rule not given here;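 also: cells exposed for 96 hours before readout; 0% = vehicle DMSO and 100% = killing by high DMSO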)", "settings": "ICB984 medulloblastoma cells, drug combinations, stronger effect = higher value"}, "[6]": {"test": "growth inhibition, single agents and combos, HTB85, cell-based, BGB or cisplatin IC20 combos, synergistic combos for chromothripsis tumors (AID 1671453);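 also: cells exposed for 96 hours before readout; 0% = vehicle DMSO and 100% = high DMSO killing control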", "settings": "HTB85 osteosarcoma cells, drug combinations, stronger effect = higher value"}, "[7]": {"test": "growth inhibition, MDA-MB-436, cell-based, BGB or cisplatin combos, synergistic combos for chromothripsis tumors (AID 1671458; call rule not given here;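 also: cells exposed for 96 hours; 0% = vehicle DMSO and 100% = killing by high DMSO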)", "settings": "MDA-MB-436 breast carcinoma growth inhibition, drug combinations, stronger effect = higher value"}, "[8]": {"test": "BT084 cell growth, single and combined drugs, ICGC_MB145, cisplatin and BGB IC40 combos (AID 1671461);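 also: cells exposed to drugs for 96 hours; 0% = vehicle DMSO and 100% = high DMSO full killing control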", "settings": "BT084 medulloblastoma cells, drug combinations, stronger effect = higher value"}, "[9]": {"test": "RCMB18 cell growth, single agent and combined, cisplatin and BGB IC40 combos (AID 1671462);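 also: cells exposed to compound for four days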", "settings": "RCMB18 medulloblastoma cells, stronger effect = higher value"}, "[10]": {"test": "CRL1545 cell growth, single agent and combined, cisplatin and BGB IC20 combos (AID 1671464);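 also: cells exposed to compound for 96 hours before readout; 0% = vehicle DMSO and 100% = high DMSO killing control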", "settings": "CRL1545 osteosarcoma cells, stronger effect = higher value"}, "[11]": {"test": "compounds altering viability of human ES cells (AID 493140; call rule not given here;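 also: cells exposed to compounds for four days before counting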)", "settings": "human embryonic stem cell survival screen; stronger effect = higher value"}, "[12]": {"target": "Mitogen-activated protein kinase 7 (Homo sapiens) (UniProt Q13164)", "sequence (Q13164 whole entry, looked up, the tested form may be a part)": "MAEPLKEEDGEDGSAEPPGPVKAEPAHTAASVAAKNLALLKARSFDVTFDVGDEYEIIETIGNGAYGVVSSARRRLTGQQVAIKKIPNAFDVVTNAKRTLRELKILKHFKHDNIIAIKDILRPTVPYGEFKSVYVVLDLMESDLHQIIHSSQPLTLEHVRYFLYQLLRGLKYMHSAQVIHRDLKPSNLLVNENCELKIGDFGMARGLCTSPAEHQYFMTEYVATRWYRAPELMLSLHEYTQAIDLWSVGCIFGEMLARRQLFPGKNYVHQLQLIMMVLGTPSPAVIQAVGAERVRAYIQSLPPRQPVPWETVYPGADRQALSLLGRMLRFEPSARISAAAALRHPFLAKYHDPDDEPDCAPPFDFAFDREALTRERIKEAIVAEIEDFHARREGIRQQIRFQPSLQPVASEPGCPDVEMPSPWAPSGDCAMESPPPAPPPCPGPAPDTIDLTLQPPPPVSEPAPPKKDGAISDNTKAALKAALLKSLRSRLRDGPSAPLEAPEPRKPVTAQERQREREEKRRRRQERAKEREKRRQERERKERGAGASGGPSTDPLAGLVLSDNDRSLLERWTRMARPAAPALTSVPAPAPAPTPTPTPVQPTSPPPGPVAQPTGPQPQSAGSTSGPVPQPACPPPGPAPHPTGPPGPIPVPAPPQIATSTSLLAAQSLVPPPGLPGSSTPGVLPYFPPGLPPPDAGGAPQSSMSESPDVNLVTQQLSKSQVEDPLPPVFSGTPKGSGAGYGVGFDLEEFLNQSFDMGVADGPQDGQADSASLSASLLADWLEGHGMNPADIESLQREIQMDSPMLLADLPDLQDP", "test": "Gal4-ERK5 driven luciferase induction – cell-based, HTS, primary screen (AID 1508626;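 active = luciferase signal above three times the same-plate solvent-only control wells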;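 also: luciferase driven by Gal4-ERK5 fusion binding five Gal4 sites before minimal TATA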)", "settings": "HeLa Gal4-ERK5 transactivation, 18 h, at 5 µM, stronger effect = higher value"}, "[13]": {"settings": "measured here: with BGB IC20 combination, at 0.5 µM"}, "[14]": {"settings": "measured here: with cisplatin IC20 combination, at 0.5 µM"}}, "note": "Where “and” joins values, the source holds several entries; their conditions need not be identical. Equal values may be shown once. Records with an inconclusive call do not appear. Calls of active or inactive are those of the source. Rule as the data show it, unless noted: active = inhibition above about 80%; inactive = the rest."}
{"smiles": "Nc1nc(Cl)nc2c1ncn2[C@@H]1O[C@H](CO)[C@@H](O)[C@@H]1F", "values": [{"measurement": "AC50", "setting": "[1]", "result": "33.2 nM (active)"}, {"measurement": "SSMD", "setting": "[2]", "result": -4.45}, {"measurement": "cell count", "setting": "[2]", "result": 7490}, {"measurement": "plate-normalised HSF1 focus index", "setting": "[2]", "result": "0.84 (inactive)"}, {"measurement": "inhibition", "setting": "[3]; at 0.5 µM, stronger effect = higher value", "result": "-3.9% (inactive) and -14.3% (inactive)"}, {"measurement": "inhibition", "setting": "[3]; measured here: combination with BGB IC20, at 0.005 µM", "result": "-8.83% and 6.96%"}, {"measurement": "inhibition", "setting": "[3]; measured here: combination with BGB IC40, at 0.005 µM", "result": "-20.3% and 1.78%"}, {"measurement": "inhibition", "setting": "[3]; measured here: combination with BGB IC40, at 0.05 µM", "result": "-15.7% and -36.2%"}, {"measurement": "inhibition", "setting": "[3]; measured here: combination with cisplatin, at 0.5 µM, stronger effect = higher value", "result": "-5.98% and 57.4%"}, {"measurement": "inhibition", "setting": "[3]; measured here: combination with cisplatin, at 5 µM, stronger effect = higher value", "result": "71.4% and 96.1%"}, {"measurement": "inhibition", "setting": "[4]; BGB combo, at 5 µM", "result": "93.3% and 87.1%"}, {"measurement": "inhibition", "setting": "[4]; at 0.5 µM", "result": "73.2% (inactive) and 66.1% (inactive)"}, {"measurement": "inhibition", "setting": "[4]; cisplatin combo, at 5 µM", "result": "95.5% and 89.7%"}, {"measurement": "inhibition", "setting": "[4]; [13]", "result": "77.5% and 72.5%"}, {"measurement": "inhibition", "setting": "[4]; [14]", "result": "73.9% and 60.5%"}, {"measurement": "inhibition", "setting": "[4]; single agent, at 5 µM", "result": "90.8% and 89.8%"}, {"measurement": "inhibition", "setting": "[5]; BGB IC20 combo, at 0.005 µM", "result": "-17.9% and 1.1%"}, {"measurement": "inhibition", "setting": "[5]; BGB IC40 combo, at 0.005 µM", "result": "-37% and -3.72%"}, {"measurement": "inhibition", "setting": "[5]; BGB IC40 combo, at 0.05 µM", "result": "35.1% and 25%"}, {"measurement": "inhibition", "setting": "[5]; at 0.5 µM", "result": "-24.6% (inactive) and -23.6% (inactive)"}, {"measurement": "inhibition", "setting": "[5]; cisplatin combo, at 0.05 µM", "result": "35.1% and 22.3%"}, {"measurement": "inhibition", "setting": "[5]; cisplatin combo, at 0.5 µM", "result": "-35.6% and 1.18%"}, {"measurement": "inhibition", "setting": "[5]; cisplatin combo, at 5 µM", "result": "0.299% and -46.4%"}, {"measurement": "inhibition", "setting": "[5]; measured here: 5 uM single agent, at 5 µM", "result": "-18.8% and -11.5%"}, {"measurement": "inhibition", "setting": "[6]; at 0.5 µM", "result": "75.4% (inactive) and 77.9% (inactive)"}, {"measurement": "inhibition", "setting": "[6]; measured here: with BGB IC20, at 0.5 µM", "result": "66.7% and 73.9%"}, {"measurement": "inhibition", "setting": "[6]; measured here: with BGB IC20, at 5 µM", "result": "95.1% and 90.7%"}, {"measurement": "inhibition", "setting": "[6]; measured here: with cisplatin IC20, at 0.5 µM", "result": "78% and 76.7%"}, {"measurement": "inhibition", "setting": "[6]; measured here: with cisplatin IC20, at 5 µM", "result": "97.1% and 95.9%"}, {"measurement": "inhibition", "setting": "[6]; single agent, at 5 µM", "result": 96.4, "unit": "%"}, {"measurement": "inhibition", "setting": "[7]; at 0.5 µM", "result": "45.3% (inactive) and 53.2% (inactive)"}, {"measurement": "inhibition", "setting": "[7]; measured here: BGB combination, at 0.5 µM", "result": "39.5% and 52%"}, {"measurement": "inhibition", "setting": "[7]; measured here: BGB combination, at 5 µM", "result": "65.6% and 67.5%"}, {"measurement": "inhibition", "setting": "[7]; measured here: cisplatin combination, at 0.5 µM", "result": "40.6% and 46.8%"}, {"measurement": "inhibition", "setting": "[7]; measured here: cisplatin combination, at 5 µM", "result": "87% and 90.6%"}, {"measurement": "inhibition", "setting": "[8]; at 0.5 µM", "result": "25.8% (inactive) and 24.8% (inactive)"}, {"measurement": "inhibition", "setting": "[8]; cisplatin combination, at 0.5 µM", "result": "61.9% and 62.5%"}, {"measurement": "inhibition", "setting": "[8]; cisplatin combination, at 5 µM", "result": "70.1% and 80%"}, {"measurement": "inhibition", "setting": "[8]; measured here: BGB IC40 combination 0.05 uM, at 0.05 µM", "result": "-13.2% and 17.9%"}, {"measurement": "inhibition", "setting": "[8]; single agent, at 5 µM", "result": "-3.16% and -6.18%"}, {"measurement": "inhibition", "setting": "[9]; at 0.5 µM", "result": "16.9% (inactive) and 18.5% (inactive)"}, {"measurement": "inhibition", "setting": "[9]; cisplatin combo, at 5 µM", "result": "84.3% and 94.2%"}, {"measurement": "inhibition", "setting": "[9]; measured here: BGB IC40 combination, at 0.05 µM", "result": "-16.1% and -7.68%"}, {"measurement": "inhibition", "setting": "[9]; measured here: combination with cisplatin, at 0.5 µM", "result": "83.1% and 66%"}, {"measurement": "inhibition", "setting": "[9]; single agent, at 5 µM", "result": "9.06% and 45.4%"}, {"measurement": "inhibition", "setting": "[10]; at 0.5 µM", "result": "7.42% (inactive) and 10.4% (inactive)"}, {"measurement": "inhibition", "setting": "[10]; [13]", "result": "24% and 34.6%"}, {"measurement": "inhibition", "setting": "[10]; [14]", "result": "-0.869% and -3.42%"}, {"measurement": "inhibition", "setting": "[10]; single agent, at 0.05 µM", "result": "30.6% and -23.9%"}, {"measurement": "inhibition", "setting": "[10]; single agent, at 5 µM", "result": "97.1% and 92.1%"}]}
{"smiles": "COc1cc(N)c(Cl)cc1C(=O)NC1CCN(CCCOc2ccc(F)cc2)CC1OC", "note": "(centres undefined)", "values": [{"measurement": "survival", "setting": "[11]", "result": "0.75 (inactive)"}]}
{"smiles": "NCCNCCNCCN", "values": [{"measurement": "luciferase signal", "setting": "[12]", "result": "64 AU (inactive)"}]}
{"smiles": "CC(O)(P(=O)(O)O)P(=O)(O)O", "values": [{"measurement": "survival", "setting": "[11]", "result": "4.67 (inactive)"}, {"measurement": "luciferase signal", "setting": "[12]", "result": "48 AU (inactive)"}]}
{"smiles": "O=C(Nc1ccc(C(=O)O)c(O)c1)c1ccccc1", "values": [{"measurement": "luciferase signal", "setting": "[12]", "result": "48 AU (inactive)"}]}
{"smiles": "NC(=O)C1(N2CCCCC2)CCN(CCCC(=O)c2ccc(F)cc2)CC1", "values": [{"measurement": "luciferase signal", "setting": "[12]", "result": "52 AU (inactive)"}]}
{"smiles": "CC1=C(C/C=C(\\C)CCC[C@H](C)CCC[C@H](C)CCCC(C)C)C(=O)c2ccccc2C1=O", "values": [{"measurement": "luciferase signal", "setting": "[12]", "result": "156 AU (inactive)"}]}
{"smiles": "O=C1c2ccccc2C(=O)C1c1ccc(Br)cc1", "values": [{"measurement": "luciferase signal", "setting": "[12]", "result": "56 AU (inactive)"}]}
{"smiles": "OC1C(O)C(O)C(O)C(O)C1O", "note": "(centres undefined)", "values": [{"measurement": "luciferase signal", "setting": "[12]", "result": "40 AU (inactive)"}]}
